The target in experiment [1] is Death-associated protein kinase 1 (Homo sapiens) (UniProt P53355). To be noted: at 10 µM.
In experiment [2] the target is Death-associated protein kinase 2 (Homo sapiens) (UniProt Q9UIK4). As to conditions: at 1 µM.
Experiment [3] has the same target. As to conditions: at 10 µM.
Experiment [4] has as its target T1, Serine/threonine-protein kinase DCLK2 (Homo sapiens) (UniProt Q8N568).
T1 sequence (whole entry): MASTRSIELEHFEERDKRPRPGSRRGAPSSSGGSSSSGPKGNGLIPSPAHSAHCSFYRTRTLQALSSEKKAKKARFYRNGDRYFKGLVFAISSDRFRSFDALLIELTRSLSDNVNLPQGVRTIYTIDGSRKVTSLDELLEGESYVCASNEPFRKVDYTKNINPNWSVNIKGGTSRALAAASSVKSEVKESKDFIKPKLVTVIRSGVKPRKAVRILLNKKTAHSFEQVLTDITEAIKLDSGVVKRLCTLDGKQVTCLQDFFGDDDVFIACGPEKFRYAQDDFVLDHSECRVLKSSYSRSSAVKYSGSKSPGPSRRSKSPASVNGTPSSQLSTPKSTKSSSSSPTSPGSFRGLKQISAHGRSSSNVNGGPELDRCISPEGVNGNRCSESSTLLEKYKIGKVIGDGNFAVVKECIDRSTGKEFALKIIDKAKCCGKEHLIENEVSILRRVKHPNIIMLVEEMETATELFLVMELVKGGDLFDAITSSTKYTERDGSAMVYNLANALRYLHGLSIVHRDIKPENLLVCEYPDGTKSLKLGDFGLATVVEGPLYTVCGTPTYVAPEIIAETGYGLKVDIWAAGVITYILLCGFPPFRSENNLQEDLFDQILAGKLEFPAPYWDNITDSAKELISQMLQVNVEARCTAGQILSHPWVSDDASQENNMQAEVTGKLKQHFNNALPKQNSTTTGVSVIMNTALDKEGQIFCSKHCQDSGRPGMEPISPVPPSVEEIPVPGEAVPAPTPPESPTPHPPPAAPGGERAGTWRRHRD
As to conditions: at 10 µM.

Experiment [5] concerns the target T2, Discoidin domain-containing receptor 2 (Homo sapiens) (UniProt Q16832).
T2 sequence (whole entry): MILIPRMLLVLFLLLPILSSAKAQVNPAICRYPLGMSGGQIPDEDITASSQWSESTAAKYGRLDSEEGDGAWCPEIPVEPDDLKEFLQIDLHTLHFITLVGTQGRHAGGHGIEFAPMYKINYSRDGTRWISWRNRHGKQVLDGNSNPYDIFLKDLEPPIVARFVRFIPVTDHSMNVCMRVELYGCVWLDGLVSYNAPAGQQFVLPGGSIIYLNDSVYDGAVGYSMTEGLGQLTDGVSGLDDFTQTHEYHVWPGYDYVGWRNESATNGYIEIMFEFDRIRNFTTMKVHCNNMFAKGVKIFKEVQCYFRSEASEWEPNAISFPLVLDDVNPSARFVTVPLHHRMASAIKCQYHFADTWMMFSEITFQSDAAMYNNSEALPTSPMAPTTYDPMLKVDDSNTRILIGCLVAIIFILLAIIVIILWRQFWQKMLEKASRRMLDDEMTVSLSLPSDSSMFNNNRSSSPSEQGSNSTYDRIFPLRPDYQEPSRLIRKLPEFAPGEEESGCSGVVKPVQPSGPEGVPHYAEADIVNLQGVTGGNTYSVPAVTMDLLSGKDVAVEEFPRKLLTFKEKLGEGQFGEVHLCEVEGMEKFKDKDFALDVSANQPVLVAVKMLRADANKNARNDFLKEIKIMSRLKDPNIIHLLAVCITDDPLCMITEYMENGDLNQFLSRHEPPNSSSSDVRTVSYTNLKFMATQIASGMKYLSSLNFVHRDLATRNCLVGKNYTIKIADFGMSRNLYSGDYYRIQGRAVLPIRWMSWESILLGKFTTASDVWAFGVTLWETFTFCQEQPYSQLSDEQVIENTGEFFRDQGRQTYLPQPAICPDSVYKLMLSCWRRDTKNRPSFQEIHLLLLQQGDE
As to conditions: at 1 µM.

The target of experiment [6] is T2, Discoidin domain-containing receptor 2 (Homo sapiens). As to conditions: at 10 µM.
In experiment [7] the target is T3, Serine/threonine-protein kinase 17A (Homo sapiens) (UniProt Q9UEE5).
T3 sequence (whole entry): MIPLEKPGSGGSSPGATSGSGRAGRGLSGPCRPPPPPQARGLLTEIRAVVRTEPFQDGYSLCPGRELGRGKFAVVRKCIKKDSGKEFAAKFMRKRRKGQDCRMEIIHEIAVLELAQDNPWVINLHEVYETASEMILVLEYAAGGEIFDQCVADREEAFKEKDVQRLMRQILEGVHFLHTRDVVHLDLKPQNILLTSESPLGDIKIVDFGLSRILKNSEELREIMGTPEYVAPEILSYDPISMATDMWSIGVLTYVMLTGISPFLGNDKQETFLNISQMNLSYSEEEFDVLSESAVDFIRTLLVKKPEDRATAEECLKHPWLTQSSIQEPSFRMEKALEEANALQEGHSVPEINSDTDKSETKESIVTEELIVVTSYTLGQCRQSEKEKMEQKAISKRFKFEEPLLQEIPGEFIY
To be noted: at 1 µM.

Experiment [8] has as its target T3, Serine/threonine-protein kinase 17A (Homo sapiens). As to conditions: at 10 µM.
Experiment [9] concerns the target T4, Ephrin type-A receptor 1 (Homo sapiens) (UniProt P21709).
T4 sequence (whole entry): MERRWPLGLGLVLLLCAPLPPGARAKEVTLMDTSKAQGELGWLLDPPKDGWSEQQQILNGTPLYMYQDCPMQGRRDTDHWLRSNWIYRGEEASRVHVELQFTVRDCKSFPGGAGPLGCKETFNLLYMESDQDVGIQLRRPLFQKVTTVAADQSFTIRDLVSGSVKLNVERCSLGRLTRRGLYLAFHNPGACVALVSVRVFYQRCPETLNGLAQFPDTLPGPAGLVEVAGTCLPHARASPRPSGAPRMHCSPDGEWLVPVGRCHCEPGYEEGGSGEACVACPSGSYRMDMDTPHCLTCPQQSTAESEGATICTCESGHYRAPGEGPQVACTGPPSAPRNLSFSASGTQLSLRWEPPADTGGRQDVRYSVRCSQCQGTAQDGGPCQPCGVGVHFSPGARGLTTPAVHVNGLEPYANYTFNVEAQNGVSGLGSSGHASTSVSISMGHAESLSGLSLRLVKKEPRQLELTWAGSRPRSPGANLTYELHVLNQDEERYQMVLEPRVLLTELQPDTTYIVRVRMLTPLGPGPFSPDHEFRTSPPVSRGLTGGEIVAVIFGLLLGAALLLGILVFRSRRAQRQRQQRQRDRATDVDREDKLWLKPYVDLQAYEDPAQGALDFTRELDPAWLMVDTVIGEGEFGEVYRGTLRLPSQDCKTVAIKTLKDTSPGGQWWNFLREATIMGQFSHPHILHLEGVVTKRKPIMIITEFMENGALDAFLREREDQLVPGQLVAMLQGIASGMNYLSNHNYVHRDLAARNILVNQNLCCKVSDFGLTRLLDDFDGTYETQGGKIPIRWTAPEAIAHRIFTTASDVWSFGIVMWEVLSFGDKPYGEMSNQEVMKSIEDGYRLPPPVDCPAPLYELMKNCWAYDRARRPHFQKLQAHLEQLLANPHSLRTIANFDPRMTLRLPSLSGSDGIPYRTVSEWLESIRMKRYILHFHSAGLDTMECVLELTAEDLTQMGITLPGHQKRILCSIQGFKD
To be noted: at 1 µM.

The target in experiment [10] is T4, Ephrin type-A receptor 1 (Homo sapiens). As to conditions: at 10 µM.
The target of experiment [11] is Ephrin type-A receptor 2 (Homo sapiens) (UniProt P29317). As to conditions: at 1 µM.
Experiment [12] shares this target. As to conditions: at 10 µM.
Experiment [13] has as its target T1, Serine/threonine-protein kinase DCLK2 (Homo sapiens). To be noted: at 1 µM.
Experiment [14] concerns the target T5, Myotonin-protein kinase (Homo sapiens) (UniProt Q09013).
T5 sequence (whole entry): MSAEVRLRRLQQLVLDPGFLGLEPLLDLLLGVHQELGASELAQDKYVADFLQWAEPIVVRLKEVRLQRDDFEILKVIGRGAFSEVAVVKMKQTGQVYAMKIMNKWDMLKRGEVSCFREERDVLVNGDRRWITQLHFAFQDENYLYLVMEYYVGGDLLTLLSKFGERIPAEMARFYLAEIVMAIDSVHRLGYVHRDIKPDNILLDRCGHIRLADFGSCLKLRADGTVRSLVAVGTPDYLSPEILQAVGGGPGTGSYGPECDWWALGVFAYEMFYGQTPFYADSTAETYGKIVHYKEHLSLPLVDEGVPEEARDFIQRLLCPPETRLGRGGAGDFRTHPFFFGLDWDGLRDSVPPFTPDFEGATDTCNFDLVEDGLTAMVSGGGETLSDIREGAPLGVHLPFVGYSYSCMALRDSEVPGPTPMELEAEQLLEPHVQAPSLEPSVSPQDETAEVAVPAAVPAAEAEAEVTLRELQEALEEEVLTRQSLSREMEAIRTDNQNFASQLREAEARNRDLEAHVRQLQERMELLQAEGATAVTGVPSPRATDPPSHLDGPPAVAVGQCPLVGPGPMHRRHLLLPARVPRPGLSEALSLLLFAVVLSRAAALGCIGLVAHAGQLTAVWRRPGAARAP
To be noted: at 10 µM.

The target of experiment [15] is T6, Dual specificity tyrosine-phosphorylation-regulated kinase 2 (Homo sapiens) (UniProt Q92630).
T6 sequence (whole entry): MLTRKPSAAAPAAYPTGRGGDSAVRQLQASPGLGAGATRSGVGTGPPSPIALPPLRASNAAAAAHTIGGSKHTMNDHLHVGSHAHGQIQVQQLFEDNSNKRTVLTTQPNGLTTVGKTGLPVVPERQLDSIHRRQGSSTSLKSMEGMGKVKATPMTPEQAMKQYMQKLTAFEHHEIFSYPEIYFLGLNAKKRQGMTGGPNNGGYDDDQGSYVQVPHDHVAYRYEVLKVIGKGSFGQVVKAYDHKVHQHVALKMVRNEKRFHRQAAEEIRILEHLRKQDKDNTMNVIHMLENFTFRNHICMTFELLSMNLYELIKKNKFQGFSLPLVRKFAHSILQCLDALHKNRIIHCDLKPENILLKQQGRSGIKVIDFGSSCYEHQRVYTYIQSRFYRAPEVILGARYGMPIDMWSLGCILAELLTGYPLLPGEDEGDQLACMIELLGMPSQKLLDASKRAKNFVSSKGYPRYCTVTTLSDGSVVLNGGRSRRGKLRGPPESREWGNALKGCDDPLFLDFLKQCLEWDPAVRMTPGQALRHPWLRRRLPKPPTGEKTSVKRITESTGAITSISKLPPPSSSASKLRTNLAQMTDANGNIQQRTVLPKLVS
As to conditions: at 1 µM.

In experiment [16] the target is T6, Dual specificity tyrosine-phosphorylation-regulated kinase 2 (Homo sapiens). As to conditions: at 10 µM.
Experiment [17] addresses T7, Ephrin type-A receptor 3 (Homo sapiens) (UniProt P29320).
T7 sequence (whole entry): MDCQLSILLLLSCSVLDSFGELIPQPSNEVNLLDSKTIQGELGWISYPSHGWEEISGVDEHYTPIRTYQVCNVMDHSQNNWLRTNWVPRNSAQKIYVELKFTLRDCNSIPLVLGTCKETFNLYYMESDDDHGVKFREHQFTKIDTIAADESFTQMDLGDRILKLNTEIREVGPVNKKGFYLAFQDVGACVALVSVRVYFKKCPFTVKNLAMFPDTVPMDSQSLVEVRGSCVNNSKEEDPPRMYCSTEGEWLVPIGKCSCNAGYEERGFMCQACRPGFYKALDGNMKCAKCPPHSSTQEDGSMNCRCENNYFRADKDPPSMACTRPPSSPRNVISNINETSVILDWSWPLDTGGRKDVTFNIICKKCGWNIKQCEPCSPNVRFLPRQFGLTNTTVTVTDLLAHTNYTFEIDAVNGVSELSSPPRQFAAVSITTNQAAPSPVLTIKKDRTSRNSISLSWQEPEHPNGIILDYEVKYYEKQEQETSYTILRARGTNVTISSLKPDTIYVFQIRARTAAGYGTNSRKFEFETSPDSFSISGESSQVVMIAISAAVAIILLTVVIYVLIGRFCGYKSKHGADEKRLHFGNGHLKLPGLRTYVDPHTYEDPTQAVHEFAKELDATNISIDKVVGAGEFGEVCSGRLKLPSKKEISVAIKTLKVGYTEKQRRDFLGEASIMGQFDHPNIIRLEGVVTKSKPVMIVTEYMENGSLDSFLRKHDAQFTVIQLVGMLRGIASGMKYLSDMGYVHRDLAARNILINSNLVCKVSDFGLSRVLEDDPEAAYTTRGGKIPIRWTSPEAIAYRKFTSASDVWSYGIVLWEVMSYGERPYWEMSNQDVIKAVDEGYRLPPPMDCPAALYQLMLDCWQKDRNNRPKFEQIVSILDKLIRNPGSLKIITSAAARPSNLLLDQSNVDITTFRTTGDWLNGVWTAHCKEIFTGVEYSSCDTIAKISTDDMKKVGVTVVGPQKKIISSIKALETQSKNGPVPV
To be noted: at 1 µM.

Death-associated protein kinase 2 (Homo sapiens), sequence (Q9UIK4 whole entry, looked up): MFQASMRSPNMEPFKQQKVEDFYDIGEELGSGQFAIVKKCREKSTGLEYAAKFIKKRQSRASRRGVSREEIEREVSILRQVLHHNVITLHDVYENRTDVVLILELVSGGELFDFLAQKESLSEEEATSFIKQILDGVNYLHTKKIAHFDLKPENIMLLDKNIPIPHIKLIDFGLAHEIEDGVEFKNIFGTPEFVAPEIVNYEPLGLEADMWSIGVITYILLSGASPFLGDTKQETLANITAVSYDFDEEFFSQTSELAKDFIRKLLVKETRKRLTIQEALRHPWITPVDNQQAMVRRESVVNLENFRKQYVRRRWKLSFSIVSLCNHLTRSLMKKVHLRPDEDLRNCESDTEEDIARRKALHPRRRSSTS
Ephrin type-A receptor 2 (Homo sapiens), sequence (P29317 whole entry): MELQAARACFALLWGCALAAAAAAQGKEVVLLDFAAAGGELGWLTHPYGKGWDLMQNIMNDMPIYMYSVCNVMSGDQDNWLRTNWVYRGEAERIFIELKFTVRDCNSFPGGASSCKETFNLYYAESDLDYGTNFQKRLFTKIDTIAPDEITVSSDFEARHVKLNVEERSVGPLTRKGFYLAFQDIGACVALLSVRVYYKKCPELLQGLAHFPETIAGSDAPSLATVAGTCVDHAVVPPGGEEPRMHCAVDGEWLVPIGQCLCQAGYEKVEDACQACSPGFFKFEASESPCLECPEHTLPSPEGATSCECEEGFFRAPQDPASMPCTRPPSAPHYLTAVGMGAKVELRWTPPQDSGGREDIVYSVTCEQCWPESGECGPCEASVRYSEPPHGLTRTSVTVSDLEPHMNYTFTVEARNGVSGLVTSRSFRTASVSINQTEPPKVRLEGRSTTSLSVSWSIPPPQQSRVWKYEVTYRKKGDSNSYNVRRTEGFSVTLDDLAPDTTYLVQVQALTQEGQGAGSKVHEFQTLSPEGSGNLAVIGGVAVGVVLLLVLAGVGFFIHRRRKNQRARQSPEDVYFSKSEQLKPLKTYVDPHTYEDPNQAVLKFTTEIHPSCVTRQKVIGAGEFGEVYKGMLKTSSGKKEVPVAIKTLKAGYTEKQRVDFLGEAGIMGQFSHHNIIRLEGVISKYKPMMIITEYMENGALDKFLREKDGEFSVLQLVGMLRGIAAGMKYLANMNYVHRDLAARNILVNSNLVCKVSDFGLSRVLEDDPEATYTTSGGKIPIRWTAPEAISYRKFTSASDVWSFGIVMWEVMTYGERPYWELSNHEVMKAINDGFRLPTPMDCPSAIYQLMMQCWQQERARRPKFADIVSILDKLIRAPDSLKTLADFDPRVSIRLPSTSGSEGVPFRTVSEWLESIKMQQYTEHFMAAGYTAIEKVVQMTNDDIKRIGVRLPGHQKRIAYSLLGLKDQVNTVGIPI
Death-associated protein kinase 1 (Homo sapiens), sequence (P53355 whole entry, looked up): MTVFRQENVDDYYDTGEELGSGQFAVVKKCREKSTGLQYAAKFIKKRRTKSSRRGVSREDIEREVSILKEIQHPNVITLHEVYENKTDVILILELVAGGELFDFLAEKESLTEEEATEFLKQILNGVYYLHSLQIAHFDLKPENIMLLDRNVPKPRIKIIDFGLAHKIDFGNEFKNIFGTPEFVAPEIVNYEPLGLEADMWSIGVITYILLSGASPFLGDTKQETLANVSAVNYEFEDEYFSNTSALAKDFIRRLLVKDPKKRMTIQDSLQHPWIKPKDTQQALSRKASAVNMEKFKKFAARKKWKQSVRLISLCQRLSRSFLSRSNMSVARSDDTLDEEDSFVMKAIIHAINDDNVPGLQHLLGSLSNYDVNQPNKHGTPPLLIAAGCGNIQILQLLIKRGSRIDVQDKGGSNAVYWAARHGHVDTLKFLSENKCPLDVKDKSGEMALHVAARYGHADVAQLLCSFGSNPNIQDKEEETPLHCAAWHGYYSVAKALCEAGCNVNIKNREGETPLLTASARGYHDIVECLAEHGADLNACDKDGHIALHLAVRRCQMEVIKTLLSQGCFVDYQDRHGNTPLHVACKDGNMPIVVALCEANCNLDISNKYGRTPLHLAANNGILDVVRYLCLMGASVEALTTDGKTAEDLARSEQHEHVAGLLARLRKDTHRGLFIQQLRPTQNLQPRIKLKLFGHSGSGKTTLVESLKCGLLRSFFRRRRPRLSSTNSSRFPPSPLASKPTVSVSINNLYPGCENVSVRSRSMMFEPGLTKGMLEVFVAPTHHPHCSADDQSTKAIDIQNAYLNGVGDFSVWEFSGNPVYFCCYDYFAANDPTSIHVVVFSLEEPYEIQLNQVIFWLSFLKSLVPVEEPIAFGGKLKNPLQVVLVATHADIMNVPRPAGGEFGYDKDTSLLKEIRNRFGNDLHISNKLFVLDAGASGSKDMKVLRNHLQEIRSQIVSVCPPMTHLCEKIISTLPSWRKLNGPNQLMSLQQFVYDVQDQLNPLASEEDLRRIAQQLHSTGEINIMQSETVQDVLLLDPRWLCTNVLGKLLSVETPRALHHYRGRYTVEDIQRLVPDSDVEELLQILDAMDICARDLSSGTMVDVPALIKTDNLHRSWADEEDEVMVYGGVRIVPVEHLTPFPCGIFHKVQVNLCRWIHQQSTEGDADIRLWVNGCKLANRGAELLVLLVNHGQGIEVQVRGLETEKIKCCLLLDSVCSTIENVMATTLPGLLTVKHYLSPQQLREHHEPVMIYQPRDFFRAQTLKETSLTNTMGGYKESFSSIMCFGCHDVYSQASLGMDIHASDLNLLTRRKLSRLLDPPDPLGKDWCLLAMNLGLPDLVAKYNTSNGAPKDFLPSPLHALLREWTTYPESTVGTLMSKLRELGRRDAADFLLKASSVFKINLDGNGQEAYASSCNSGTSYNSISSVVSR

A word on the residual activity: it is the signal under treatment as a percentage of the control signal. Regarding `CCN(CC)C(=O)c1ccc(Nc2nc(OCC3CCCCC3)c3nc[nH]c3n2)cc1`, the residual activity in [1] turned out to be 54%; in [2], 96%; in [3], 68%; in experiment [4] it was 99%; in experiment [5] it was 93%; in experiment [6], 66%. Also, the residual activity worked out at 23% in [7]; 4% in experiment [8]; 60% in experiment [9]; 8% in experiment [10]; 77% in experiment [11]; 42% in experiment [12].
As for `Oc1c2ccccc2c2c3c(cccc13)N=N2`, the residual activity in [1] was 68%; in experiment [2] it was 87%; in [3], 43%; in experiment [13] it was 116%; in experiment [4] it was 51%; in experiment [5], 93%. Moreover, the residual activity in [6] is 92%; in experiment [14], 68%; in experiment [7], 6%; in experiment [8] it was 2%; in experiment [15], 4%; in experiment [16], -5%. Further, the residual activity in [9] is 67%; in experiment [10], 42%; in experiment [11], 88%; in [12] it was 60%; in [17], 75%.

The values above are taken from ChEMBL document CHEMBL2218924, “A broad activity screen in support of a chemogenomic map for kinase signalling research and drug discovery” (Biochem J, 2013).
